# Measurements: paper PMC4336329 (PLoS ONE, 2015)
# Hit rate of the full screen: of about 310,000 compounds, about 14,000 (4.5%) showed an effect of 50% or more. Effects have a minus sign here. This is one part of a sample in which strong results are shown more often than they occur.
# Biological target: human ether-à-go-go-related gene (hERG) potassium channel (human, UniProt Q12809)
# Experiment: primary screen, population patch clamp on CHO cells stably expressing hERG; higher = less effect of the substance
# 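Also: peak tail current of the secondary pulse compared with the same well before compound.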
# Sequence of human ether-à-go-go-related gene (hERG) potassium channel (Q12809 whole entry, looked up): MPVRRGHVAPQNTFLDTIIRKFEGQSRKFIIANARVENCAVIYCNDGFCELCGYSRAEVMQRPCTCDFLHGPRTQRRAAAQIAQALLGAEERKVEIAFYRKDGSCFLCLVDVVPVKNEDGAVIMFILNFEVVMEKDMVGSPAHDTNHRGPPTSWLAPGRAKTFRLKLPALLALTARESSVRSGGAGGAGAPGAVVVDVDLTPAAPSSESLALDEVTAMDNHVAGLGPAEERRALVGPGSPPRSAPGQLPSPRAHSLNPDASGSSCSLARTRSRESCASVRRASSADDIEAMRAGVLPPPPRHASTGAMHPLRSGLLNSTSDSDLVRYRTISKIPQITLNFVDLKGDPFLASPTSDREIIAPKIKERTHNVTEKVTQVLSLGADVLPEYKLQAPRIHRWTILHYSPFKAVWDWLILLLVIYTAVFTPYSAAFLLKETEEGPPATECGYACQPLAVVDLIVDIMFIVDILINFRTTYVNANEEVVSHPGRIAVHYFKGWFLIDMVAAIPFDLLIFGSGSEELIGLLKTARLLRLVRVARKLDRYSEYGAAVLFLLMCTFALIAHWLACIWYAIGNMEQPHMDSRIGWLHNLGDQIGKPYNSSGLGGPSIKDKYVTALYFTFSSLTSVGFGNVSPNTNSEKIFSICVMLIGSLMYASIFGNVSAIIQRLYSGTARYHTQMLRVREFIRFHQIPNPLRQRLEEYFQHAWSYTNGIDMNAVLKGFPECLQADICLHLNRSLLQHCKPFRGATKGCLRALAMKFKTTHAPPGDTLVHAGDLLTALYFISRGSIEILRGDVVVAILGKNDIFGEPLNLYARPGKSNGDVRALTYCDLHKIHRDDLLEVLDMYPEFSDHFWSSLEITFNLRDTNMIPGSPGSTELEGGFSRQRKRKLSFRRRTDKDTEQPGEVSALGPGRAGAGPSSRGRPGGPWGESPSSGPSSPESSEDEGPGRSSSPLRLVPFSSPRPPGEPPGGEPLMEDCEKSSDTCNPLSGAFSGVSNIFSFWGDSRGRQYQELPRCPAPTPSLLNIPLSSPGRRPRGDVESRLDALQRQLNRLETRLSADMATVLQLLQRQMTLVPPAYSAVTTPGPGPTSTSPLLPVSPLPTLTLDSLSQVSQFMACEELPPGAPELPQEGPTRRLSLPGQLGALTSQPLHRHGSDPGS
row,Compound,"hERG current change (%, negative = inhibition) at 10uM"
1,CCN1CCN(c2nc(-c3cccnc3)nc3ccccc23)CC1.Cl,-55.4%
2,Cc1ccc(NC(=O)OCCNC(=O)c2ccncc2)cc1,8.86%
3,CCc1noc(C)c1C(=O)N1CCCC(CCC(=O)NCc2cccc(OC)c2)C1 (stereo not shown),20.2%
4,O=C(Nc1nnc(SCc2ccc(F)cc2)s1)C1Cc2ccccc2CN1C(=O)c1ccco1 (stereo not shown),-6.55%
5,O=C(Nc1ccc(N2CCN(C(=O)c3ccco3)CC2)c(Cl)c1)c1cccnc1,-16.8%
6,COc1ccc(OCc2nnc(SCC(=O)Nc3cccc(C(C)=O)c3)o2)cc1,4.32%
7,COc1ccc(C(=O)C2CCCN(Cc3cccc(C)n3)C2)c(OC)c1 (stereo not shown),-76.2%
8,Cc1cccc(-c2ocnc2C(=O)Nc2ccccc2C(=O)N2CCCC2)c1,-37%
9,CC(=O)NC(Nc1nc2c(s1)CCCC2)(C(F)(F)F)C(F)(F)F,23.8%
10,O=C(COc1ccc2c3c(c(=O)oc2c1)CCC3)N1CCN(c2ccccc2)CC1,-12.6%
11,O=C(Cn1cc(C(=O)C2CC2)c2ccccc21)NCc1ccccc1,3.43%
12,Brc1ccc(CN2CCN(c3ccccn3)CC2)s1,-5.6%
13,CCOC(=O)c1c(CN2CCN(CC#N)CC2)n(C)c2cc(Br)c(OC)cc12,10.9%
14,COc1ccc(CCn2c(=N)c(C(=O)NC3CCCCC3)cc3c(=O)n4ccccc4nc32)cc1,-79.4%
15,COC(=O)CSc1cc([N+](=O)[O-])cc2c1c(C1OCCO1)nn2-c1ccccc1,-5.4%
16,O=C(c1cc(-c2ccccc2)on1)N1CCCC1,9.39%
17,CCC(C)(C)c1ccc(OCCCC[n+]2ccc(C)cc2)c(C(C)(C)CC)c1.[Br-],-75.7%
18,CC[n+]1c(C)sc2cc(C)ccc21.[I-],15%
19,Cc1noc(C)c1COc1ccc(C(=O)O)cc1,17.1%
20,N#CC[n+]1cc(-c2ccc(Cl)cc2)n2c1CCC2.[Cl-],5.21%
21,CC(C)[C@H](NC(=O)c1ccco1)C(=O)NCc1ccccc1,25.1%
22,CCCCSc1nnc(CCC)n1N,-2.49%
